Mac1 fbg inh: CD11b/CD18-fibrinogen binding inhibition | AID 1497 | inhibition, % at 10 µM | K562 CD11b/CD18 adhesion to fibrinogen, ATPlite luminescence; Mn2+ added to activate the integrin | actives 0.54% (n = 93,000);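 active = primary inhibition of 50% or more at 10 µM, then 40% or more on retest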
FAK blocker: inhibitors of human focal adhesion kinase | Q05397 | biochemical FAK kinase activity assay | inhibition, %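 (tested at 7 µM)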 | actives 0.84% (n = 97,000);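 also: 0% = DMSO and 100% = reference compound high control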
Target sequence (Q05397 whole entry, looked up): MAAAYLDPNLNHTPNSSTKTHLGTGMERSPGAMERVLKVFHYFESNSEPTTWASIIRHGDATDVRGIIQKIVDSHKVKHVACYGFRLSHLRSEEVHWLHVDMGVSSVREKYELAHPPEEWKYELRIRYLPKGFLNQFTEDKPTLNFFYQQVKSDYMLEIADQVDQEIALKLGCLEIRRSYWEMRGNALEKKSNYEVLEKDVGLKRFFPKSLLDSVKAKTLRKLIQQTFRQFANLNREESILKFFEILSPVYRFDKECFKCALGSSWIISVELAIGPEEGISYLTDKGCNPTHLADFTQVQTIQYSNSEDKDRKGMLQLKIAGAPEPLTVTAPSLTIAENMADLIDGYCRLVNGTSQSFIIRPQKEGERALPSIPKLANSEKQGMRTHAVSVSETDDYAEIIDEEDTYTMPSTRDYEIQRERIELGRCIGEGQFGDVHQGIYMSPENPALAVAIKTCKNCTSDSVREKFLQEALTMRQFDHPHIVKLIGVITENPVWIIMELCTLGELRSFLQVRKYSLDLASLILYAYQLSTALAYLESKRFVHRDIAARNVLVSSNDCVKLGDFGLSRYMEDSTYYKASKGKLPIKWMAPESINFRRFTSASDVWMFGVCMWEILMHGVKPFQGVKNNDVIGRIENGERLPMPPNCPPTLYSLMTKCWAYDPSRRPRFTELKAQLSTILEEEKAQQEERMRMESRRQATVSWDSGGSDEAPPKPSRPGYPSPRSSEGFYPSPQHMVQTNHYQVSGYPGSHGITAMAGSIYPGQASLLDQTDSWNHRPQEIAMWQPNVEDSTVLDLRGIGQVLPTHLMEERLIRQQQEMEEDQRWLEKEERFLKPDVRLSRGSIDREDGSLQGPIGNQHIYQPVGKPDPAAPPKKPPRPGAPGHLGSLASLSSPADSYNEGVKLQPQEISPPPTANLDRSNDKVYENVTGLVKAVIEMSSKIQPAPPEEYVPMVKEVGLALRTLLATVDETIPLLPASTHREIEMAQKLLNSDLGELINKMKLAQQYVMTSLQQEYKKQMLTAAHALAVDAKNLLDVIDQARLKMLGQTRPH
Mac1 fbg enh: increases human CD11b/CD18 adhesion to fibrinogen. P05107+P11215. K562 CD11b/CD18 adhesion to fibrinogen, ATPlite luminescence. activation, % at 10 µM. actives 0.07% (n = 93,000);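 active = 10 µM primary screen giving 50% or more activity, confirmed by 40% or more on retest at that dose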
MRP resist rev: MRP-mediated drug resistance reversal. H69AR cells + 2 uM doxorubicin, CellTiter-Glo, 72 h. differential viability (reversal), % at 10 µM. actives 0.04% (n = 85,000). AID 602;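 active = viability drop by adding the cancer drug above about 55%, with treated viability meeting a 40% cutoff, limit read from the data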;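 also: viability without doxorubicin minus viability with 2 µM doxorubicin for each compound; larger differential means the compound sensitizes cells more to doxorubicin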
MRP1 act: activators of MRP-1 | H69AR cells + doxorubicin, viability rescue, CellTiter-Glo | viability increase, % at 10 µM | actives 0.61% (n = 140,000) | AID 799;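 active = viability gain under doxorubicin at or above a set limit, the compound median plus 3 SD, cut at about 4.7% in these data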;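 also: MRP-1 overexpressing cells given doxorubicin 25 µM after compound pretreatment; 18-22 h compound pretreatment then 72 h with doxorubicin before readout; 0% = doxorubicin-only wells and 100% = vehicle-treated cells without doxorubicin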
Phagocyt inh: macrophage phagocytosis inhibition | J774A.1 macrophage IgG-bead phagocytosis, imaging | actives 0.07% (n = 110,000) | inhibition, % at 5 µM;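 active = inhibition above the mean of the plate negative controls plus 5 SD, cut at about 13% in these data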;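 also: phagocytic index as fraction of beads internalized from green versus red external bead signal; plate controls were DMSO negative control for no effect and cytochalasin-D positive control for full effect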
FAK inh confirm: confirmation of human focal adhesion kinase (FAK) inhibitors; shares compounds with FAK blocker; FAK kinase biochemical inhibition assay; inhibition, % at 7 µM; actives 28% (n = 750)
Starred values were filed as active, the others as inactive; x = no result shown. Sampled rows, rich in hits. Any-hit rate of the full collection: about 1.5%. Rule as the data show it, unless noted: active = inhibition above about 19%; inactive = the rest.

SMILES | Mac1 fbg inh | FAK blocker | Mac1 fbg enh | MRP resist rev | MRP1 act | Phagocyt inh | others
O=C1Nc2ccccc2/C1=C/c1cnc[nH]1 | x | 74.8* | x | x | -6.7 | x | FAK inh confirm=47.0*
Cn1c(O)c(C=Nc2ccccc2Sc2ccccc2)c(=O)n(C)c1=O | x | x | x | x | -1.6 | x
CCC(C)NC(=O)c1c(N)n(CCCOC)c2nc3ccccc3nc12 (stereo not given) | -10.1 | 37.2* | 4.9 | -32.0 | -4.1 | -0.6 | FAK inh confirm=2.4
CSC1=NP(=S)(SC)N2CCCC2=C1C#N (stereo not given) | -11.6 | -3.9 | -3.0 | -9.9 | 28.8* | -0.3
c1ccc2cc3cc4ccccc4cc3cc2c1 | x | x | x | -6.2 | x | x
Cc1cc(NCCN)nc2ccccc12 | -1.6 | -0.6 | 4.7 | x | -0.9 | -1.3
Cn1nc(-c2ccc(OCC(=O)N3CCN(Cc4ccccc4)CC3)cc2)c2ccccc2c1=O | 71.3* | 2.0 | -5.6 | 9.4 | -1.9 | x
Cc1cc(C)n2nc(C)[n+](C)c2n1 | 21.2 | -1.6 | 2.0 | x | 0.4 | -0.8
CC12CN3CC(C)(CN(C1)P3(=O)Oc1ccccc1)C2=O (stereo not given) | 24.3 | 50.5* | -3.5 | -7.1 | 0.0 | 1.6 | FAK inh confirm=2.3
Cn1cccc1CN1CCN(C(=O)COc2ccccc2)CC1 | x | 7.2 | x | -9.7 | -2.5 | x
CN1CCN(c2ccc(C=O)cc2)CC1 | -5.0 | 1.3 | -3.7 | -9.9 | -2.0 | 1.5
CC(=O)c1ccccc1NC(=O)C1C2CCC(O2)C1C(=O)O (stereo not given) | 12.5 | -1.5 | -2.0 | -11.0 | -3.0 | -1.3
Cc1ccc(CN2C(=O)NC(=O)C3(Cc4c(nc5ccccn5c4=O)N4CCCCCC43)C2=O)cc1 (stereo not given) | 13.7 | -1.3 | -5.0 | -34.6 | 8.8* | 2.0
O=C(Nc1cccc(Cl)c1)c1c(O)c2c(n(Cc3ccco3)c1=O)CCCC2 | -3.8 | x | 2.3 | -4.7 | x | x
COCCCn1c(N)c(C(=O)OC(C)COC)c2nc3ccccc3nc21 (stereo not given) | -6.1 | x | -3.7 | -6.5 | -3.8 | -0.2
Cc1ccc2c(c1)CC1(CN2C)C(=O)NC(=O)N(c2ccc(C)c(C)c2)C1=O (stereo not given) | -8.6 | -5.0 | -2.9 | 1.8 | -1.5 | -0.5
CN1CCN(C(=O)COc2ccc(-c3nc4ccccc4s3)cc2)CC1 | 93.4* | 4.0 | -6.4 | -0.4 | -2.3 | -0.2
O=C(Nc1cccc(Cl)c1)c1c(O)c2c(n(Cc3ccccc3)c1=O)CCCC2 | x | x | x | x | 5.6* | -0.5
Cn1ncnc2c(=O)n(C)c(=O)nc1-2 | 71.4* | x | -6.0 | x | x | -3.9
COc1ccc(C)cc1NC(=O)c1c(C)nn(Cc2ccccc2)c1Cl | 5.7 | x | 6.5 | x | 4.8* | 1.1
CCC(CC)N1CCN(C(=O)Cc2ccccc2)CC1 | x | 1.4 | x | 10.4 | -4.5 | x
CN1CCN(c2ccc(N)cc2)CC1 | 3.6 | 67.2* | -0.8 | -2.2 | -1.9 | -0.1 | FAK inh confirm=74.3*

Bioassay records as filed in PubChem.
